# nsP2pro inh = CHIKV nsP2 protease inhibition, primary qHTS; FRET peptide cleavage, nsP2pro, fluorescence 1 h; Potency, µM (titrated, usually from 24.9 µM), for inactives: at the highest dose activity change, negative = inhibition, most hits filed as inhibitors; hit rate 1.1% among 31,000; AID 1964107; note: nearly all actives have a fitted effect of over 60% in size
#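 FRET cleavage of 2.5 uM peptide 2 by 150 nM CHIKV protease domain at pH 8.0 (Tris, Tween 20). Compounds at 7 concentrations (up to 25 uM) preincubated 15 min. Fluorescence read after 1 h at room temperature.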
# nsP2 cell sec = inhibits CHIKV nsP2 protease in cells. AID 1964100. hit rate 10% among 450. cell-based CHIKV nsP2 protease reporter assay. Potency, µM (series often up to 51.1 µM), for inactives: at the top dose activity change, negative = inhibition, most hits filed as inhibitors. shares compounds with nsP2pro inh; note: nearly all actives have a fitted effect of over 70% in size
# CHIKV NSP2 FL = selectivity test for CHIKV nsP2 protease inhibitors: full-length NSP2; shares compounds with nsP2pro inh; Full-length CHIKV NSP2 protease enzymatic counterscreen; Potency, µM (top dose mostly 50.7 µM), without a hit: at the highest dose activity change, negative = inhibition, usual class: inhibitors; hit rate 39% among 410; note: nearly all actives have a fitted effect of over 65% in size
# Furin counterscr = human furin inhibition, counterscreen for nsP2pro inhibitors; hit rate 6% among 410; AID 1964102; Potency, µM (series often up to 50.6 µM), for inactives: at the top dose activity change, negative = inhibition, most hits filed as inhibitors; shares compounds with nsP2pro inh; Recombinant human furin enzymatic counterscreen, fluorogenic substrate
# NS23 peptide cs = blocks CHIKV nsP2 protease cleavage of endogenous NS2/3 peptide | Purified CHIKV nsP2 protease, endogenous NS2/3 peptide cleavage | Potency, µM (series often up to 51 µM), for inactives: at the highest dose activity change, negative = inhibition, most hits filed as inhibitors | AID 1964103 | shares compounds with nsP2pro inh | hit rate 34% among 410; note: nearly all actives have a fitted effect of over 55% in size
# Papain counter = papain protease inhibition, counterscreen for nsP2pro inhibitors; shares compounds with nsP2pro inh; Potency, µM (top dose mostly 51 µM), without a hit: at the highest dose activity change, negative = inhibition, usual class: inhibitors; AID 1964104; purified papain protease activity, enzymatic inhibition; hit rate 5% among 410
# nsP2pro conf qHTS = CHIKV nsP2 protease inhibition, confirmatory qHTS | shares compounds with nsP2pro inh | CHIKV nsP2 protease enzymatic activity, qHTS | Potency, µM (titrated, usually from 25.5 µM), inactives show at the top dose activity change, negative = inhibition, actives largely listed as inhibitors | hit rate 43% among 410 | AID 1964105; note: nearly all actives have a fitted effect of over 75% in size
# HCV NS3 counter = inhibits HCV NS3/4A protease in an nsP2pro selectivity counterscreen; shares compounds with nsP2pro inh; HCV NS3/4A protease biochemical counterscreen; Potency, µM (doses to about 50.9 µM), most hits filed as inhibitors; hit rate 20% among 410; AID 1964106; note: nearly all actives have a fitted effect of over 55% in size
# * marks the source's active call; other numbers are inactive results; i = inactive; u = inconclusive; ! = a repeat was not active; [ ] = remark or other dose. The entries come from a sample that favours hits as a whole. Calls come from the whole dose curve. % is set by controls: 0 for no effect and ±100 for the full control effect; potency is the fitted concentration of half-maximal effect.
SMILES,nsP2pro inh,others
O=C(COc1ccc(F)cc1)N1CCCCC1c1nc(-c2cnccn2)n[nH]1 (centres undefined),i,
C=CC(=O)N1C/C(=C\c2ccc([N+](=O)[O-])cc2)C(=O)/C(=C/c2ccc([N+](=O)[O-])cc2)C1,3.5µM*!,nsP2 cell sec=u;CHIKV NSP2 FL=u;Furin counterscr=-14%;NS23 peptide cs=2.9µM*;Papain counter=-14%;nsP2pro conf qHTS=u;HCV NS3 counter=i
COCc1ncc(C)n1C1CCCN(C(=O)CCCc2ccccc2)C1 (centres undefined),3%,
O=C(Nc1cccc(C(F)(F)F)c1)c1ccccc1NCc1ccncc1,94%,
CC1(C)SCCN(S(=O)(=O)c2ccc(Oc3ccncc3)cc2)[C@H]1C(=O)NO,0%,
O=C1OCCN1C1CCN(Cc2ccc(F)cc2)CC1,0%[39.2 µM],
CC(=O)O[C@H]1C[C@@](O)(C(C)C)C2[C@@H](OC(=O)c3ccc(O)cc3)C[C@@]3(C)O[C@H]3C[C@]21C (some centres undefined),8%[10 µM],
C=C1C(=O)O[C@@H]2[C@H]1CC(=O)[C@H](C)[C@@](O)(C(=O)/C=C/C)[C@H]2OC(=O)C(C)CC (some centres undefined),u,nsP2 cell sec=u;CHIKV NSP2 FL=u;Furin counterscr=5%[33.5 µM];NS23 peptide cs=13µM*;Papain counter=-5%[33.5 µM];nsP2pro conf qHTS=u;HCV NS3 counter=i
CC(=O)O[C@@H]1C[C@H](O)[C@@]23CO[C@H](O)[C@]1(C)C2C[C@@H](O)[C@]1(C)C3C(=O)[C@H](OC(C)=O)[C@@]2(C)[C@H](c3ccoc3)C[C@H]3O[C@]321 (some centres undefined),-2%[10 µM],
CSCCNc1nc(SCCC(F)(F)F)nc2c1ncn2[C@@H]1O[C@H](COP(=O)(O)OP(=O)(O)C(Cl)(Cl)P(=O)(O)O)[C@@H](O)[C@H]1O,13%,
CCN1C[C@@]2(COC)C3[C@@H](OC)C4[C@@H]1[C@@]3(C1C[C@]3(O)[C@H](OC(=O)c5ccccc5)C1[C@]4(OC(C)=O)[C@@H](O)[C@@H]3OC)[C@@H](OC)C[C@H]2O (some centres undefined),1%,
O=C(O)C(S)C(S)C(=O)O (centres undefined),8.8µM*,nsP2 cell sec=3%;CHIKV NSP2 FL=u;Furin counterscr=-9%;NS23 peptide cs=u;Papain counter=u;nsP2pro conf qHTS=u;HCV NS3 counter=i
COc1cccc2c1OCCCN(c1cc(C3CC(O)C3)nc(N)n1)C2 (centres undefined),2%,
CCCCCCCC(=O)N[C@H](CN1CCCC1)[C@H](O)c1ccc2c(c1)OCCO2,-7%,
O=C(CCC1CCCC1)N1CC(N(Cc2ccccn2)C(=O)Nc2ccccc2)C1,i,
COc1ccnc(NC(=S)N2CCN(c3cc(Cl)cc(Cl)c3)CC2)c1,i,
CCOC(=O)c1cccc(NCC2=CC(C)(C)Oc3ccc(OC)cc32)c1,-11%,
CCn1ccc(C(=O)N2C[C@@H]3CCCN4CCC[C@@H]([C@H]34)[C@H]2CCCC(=O)NCC2CC2)n1,-19%,
Cc1cc(NC(=O)c2cccc(NC(=O)/C=C/CN(C)C)c2)ccc1Nc1nccc(-c2cccnc2)n1,215%,
COc1cc2c(cc1O)CC(O)(CO)C(CO)C2c1ccc(OC2OC(CO)C(O)C(O)C2O)c(OC)c1 (centres undefined),31%[10 µM],
COc1ccc(-c2ccc3nc(-c4cccc(F)c4)oc3c2)c(OC)c1OC,u,nsP2 cell sec=u
CC(C)(C)OC(=O)N1CCN(c2ccc(NCc3cc(-c4ccc(C#N)cc4)co3)cc2)CC1,i,
O=C(COc1ccccc1)N1C[C@@H]2C[C@H](C1)c1c(NS(=O)(=O)c3ccccc3)ccc(=O)n1C2,u,nsP2 cell sec=4%;CHIKV NSP2 FL=16µM*;Furin counterscr=-4%;NS23 peptide cs=u;Papain counter=-3%;nsP2pro conf qHTS=u;HCV NS3 counter=u
COC(=O)c1ccc(O)c2ncc(N3CC[C@H](N)C3)cc12,i,
O=C(NC1CCCCC1)C1(CCO)CC12CCN(c1ncccn1)CC2 (centres undefined),5%,
SMILES,nsP2pro inh,others
Cc1ccc(C)n1-c1cccc(-c2nn[nH]n2)c1,i,
O=C(c1cc(-c2ccco2)[nH]n1)N1CCC(n2cnc3ccccc32)C1 (centres undefined),0.71µM*,nsP2 cell sec=u;CHIKV NSP2 FL=7.3µM*;Furin counterscr=-8%;NS23 peptide cs=u;Papain counter=-3%;nsP2pro conf qHTS=u;HCV NS3 counter=3.3µM*
CN(C(=O)CCS(=O)(=O)c1ccccc1)C1CCc2nn(C)c(=O)n2CC1 (centres undefined),4%,
COc1ccc([N+](=O)[O-])c(S(=O)(=O)c2ccc(Cl)cc2)n1,6.3µM*,nsP2 cell sec=2.1µM*;CHIKV NSP2 FL=23µM*;Furin counterscr=-1%;NS23 peptide cs=5.8µM*;Papain counter=-10%;nsP2pro conf qHTS=-98%;HCV NS3 counter=i
CN(CC(=O)O)c1ncnc2ccc(-c3ccc4c(c3)OCO4)cc12,5%,
O=C(NC1C[C@H]2CC[C@@H](C1)N2S(=O)(=O)c1cccs1)c1ccncc1 (some centres undefined),1%,
CN(CC1CCCO1)c1ncnc2ccc(-c3ccc4c(c3)OCO4)cc12 (centres undefined),i,
Nc1cc(-c2ccncc2)c[nH]c1=O,3.5µM*,nsP2 cell sec=3%;CHIKV NSP2 FL=u;Furin counterscr=-7%;NS23 peptide cs=u;Papain counter=-12%;nsP2pro conf qHTS=u;HCV NS3 counter=i
CC1=C(C(=O)OCC2CCCCC2)C(c2ccccc2F)CC(=O)N1 (centres undefined),-8%,
O=S(=O)(Nc1nc(-c2ccccc2C(F)(F)F)nc2ccccc12)c1ccc(Br)cc1,i,
C=C1CC23CC1CCC2C12OC(=O)C(C)(C(O)CC1O)C2C3C(=O)O (centres undefined),u,nsP2 cell sec=5%[33.5 µM];CHIKV NSP2 FL=1%[33.5 µM];Furin counterscr=2%[33.5 µM];NS23 peptide cs=-5%[33.5 µM];Papain counter=-6%[33.5 µM];nsP2pro conf qHTS=-20%[16.7 µM];HCV NS3 counter=i
COc1ccccc1NC(=O)C1=C(C)Nc2ncnn2C1c1ccc[nH]1 (centres undefined),8.9µM*,nsP2 cell sec=5%
N#Cc1ccc(CSc2nc3ncc(Br)cc3[nH]2)cc1,-8%,
NC1=N[C@@](c2cccc(-c3cncnc3)c2)(c2ccnc(C(F)F)c2)c2cccc(F)c21,-4%,
COc1ccc(-c2nnc(SCC(=O)Nc3c(C)cccc3C)nc2-c2ccc(OC)cc2)cc1,-25%,
Cc1ccc(-c2cc(C(=O)Nc3ccn[nH]3)c3ccccc3n2)cc1C,2%,
COc1ccc(CN2CCCC3(C2)C(=NC2CCCCC2)NC(=O)N3c2cccnc2)cc1 (centres undefined),i,

# High-throughput results from PubChem BioAssay.
